Values joined by “and” are separate entries in the source; they are usually repeats but may differ in a detail not shown here. Equal entries are not always repeated. Inconclusive results are not listed. Entries that show only a call come without a potency. Active and inactive are the calls of the source. Calls follow the shape of the dose curve; as a rule, active = well fitted cell-killing curve with a large enough effect in the repeat runs; inconclusive = weak or mixed curves, or effect the other way; inactive = no such curve, though single readings can be large or run the other way.
Assay: qHTS assay to identify small molecule antagonists of the glucocorticoid receptor (GR) signaling pathway - cell viability counter screen (AID 720693); also: nearly all actives have a fitted effect of over 55% in size
Conditions: GR-bla HeLa viability, CellTiter-Glo luminescence, 18 h, with 5 nM dexamethasone present; series mostly up to 58.5 µM
Source text: National Center for Advancing Translational Sciences [NCATS]
NIH Chemical Genomics Center [NCGC]
U.S. Environmental Protection Agency [EPA]
National Institutes of Environmental Health Sciences [NIEHS]
National Toxicology Program [NTP]
U.S. Food and Drug Administration [FDA]
The Glucocorticoid receptor (GR) is one of the members of the nuclear receptor family of ligand-dependent transcription factors. GR plays a critical role in carbohydrate, protein and lipid metabolisms and programmed cell death. CellSensor GR-bla HeLa cell line (Invitrogen) contains a beta-lactamase reporter gene under the control of the glucocorticoid response element stably integrated into HeLa cells, a cervical cancer cell line that expresses glucocorticoid receptor. The activation of the reporter gene under culture conditions can be detected by fluorescence intensity. This cell line has been used to screen the Tox21 10K compound library and to identify the compounds that inhibit the GR signaling. The cytotoxicity of the Tox21 compound library against the GR-bla HeLa cell line was tested in parallel by measuring the cell viability using CellTiter-Glo assay in the same wells.
Tox21 Assay Protocol Summary:
The GR-bla HeLa cells were dispensed at 1500 cells/5 ul/well in 1536-well black wall/clear bottom plates using a Multidrop Combi (ThermoFisher Scientific, Waltham, MA) dispenser. After the assay plates were incubated at a 37 C/5% CO2 incubator for 4 hours, 23 nL of compounds dissolved in DMSO, positive controls or DMSO only was transferred to the assay plate by a pintool station (Kalypsys, San Diego, CA), followed by addition of 1 uL of dexamethasone (5 nM, final concentration in the well). The plates were incubated at 37 C for 18 hours. After 1 uL of LiveBLAzerTM B/G FRET substrate was added using a Flying Reagent Dispenser (Aurora Discovery, San Diego, CA), the plates were incubated at room temperature (RT) for 2 hours, and fluorescence intensity was measured by an Envision plate reader (PerkinElmer, Shelton, CT). After measurement of bla assay, 3 ul CellTiter-Glo (Promega, Madison, WI) was added to measure the cytotoxicity and the plates were then incubated at RT for 30 min. The luminescence was measured using a ViewLux (Perkin Elmer) plate reader.
Potency is read from the fitted curve at half-maximal effect.

Structure (SMILES) | Potency
Cc1cc(C(C)(C)c2cc(C)c(O)c(C)c2)cc(C)c1O | 42.2 µM (active)
CC1CCC(C(C)C)C(OC(=O)c2ccccc2N)C1 (stereo not given) | inactive
ClC1=C(Cl)C2(Cl)C3C(Cl)C=CC3C1(Cl)C2(Cl)Cl (stereo not given) | inactive
CCOC(=O)OC1=C(c2cc(C)ccc2C)C(=O)NC12CCC(OC)CC2 (stereo not given) | inactive
CN(C)[C@@H]1C(=O)C(C(N)=O)=C(O)[C@@]2(O)C(=O)C3=C(O)c4c(O)ccc(Cl)c4[C@@](C)(O)[C@H]3C[C@@H]12 | inactive
COc1cc(C=O)cc2c1[C@H](COC(N)=O)[C@]1(OC(C)=O)ON2C[C@H]2[C@@H]1N2C(C)=O | 0.49 µM (active)
COP(=O)(OC)SCn1c(=O)oc2cc(Cl)cnc21 | 49 µM (active)
C[C@H]1O[C@@H](O[C@H]2[C@@H](O)C[C@H](O[C@H]3[C@@H](O)C[C@H](O[C@H]4CC[C@@]5(C)[C@H](CC[C@@H]6[C@@H]5CC[C@]5(C)[C@@H](C7=CC(=O)OC7)CC[C@]65O)C4)O[C@@H]3C)O[C@@H]2C)C[C@H](O)[C@@H]1O | 477 nM (active) and 98.3 nM (active)
ClC(Cl)=C(c1ccc(Cl)cc1)c1ccc(Cl)cc1 | inactive
Nc1ccc(Sc2ccc(N)cc2)cc1 | inactive
COc1cc(N)c(Cl)cc1C(=O)NC1CN2CCC1CC2 (stereo not given) | inactive
CCN | inactive
N#CSCSC#N | 22.4 µM (active) and 21.7 µM (active)
N#CNC#N | inactive
CN(C)C1CSSSC1 | inactive
COc1ccc(/C(=C/C(=O)N2CCOCC2)c2ccc(Cl)cc2)cc1OC | inactive
CN(C)C(=S)[S-].CN(C)C(=S)[S-].[Cu+2] | 2.67 µM (active)
S=C(SSC(=S)N1CCCCC1)N1CCCCC1 | inactive
O=c1[nH]c2ccccc2n1CCCN1CCC(n2c(=O)[nH]c3cc(Cl)ccc32)CC1 | inactive
C[C@]12CC[C@@H]3c4ccc(OC(=O)N(CCCl)CCCl)cc4CC[C@H]3[C@@H]1CC[C@@H]2O | inactive

Structure (SMILES) | Potency
CC1(C)CN=C(NN=C(/C=C/c2ccc(C(F)(F)F)cc2)/C=C/c2ccc(C(F)(F)F)cc2)NC1 | 24.5 µM (active)
CCN(CC)c1c([N+](=O)[O-])cc(C(F)(F)F)c(N)c1[N+](=O)[O-] | inactive
COC(=O)N(C(=O)N1CO[C@@]2(C(=O)OC)Cc3cc(Cl)ccc3C2=N1)c1ccc(OC(F)(F)F)cc1 | inactive
CC(C)OS(C)(=O)=O | inactive
CCCCOCN(C(=O)CCl)c1c(CC)cccc1CC | inactive
O=[N+]([O-])c1ccc(Oc2ccc(C(F)(F)F)cc2[N+](=O)[O-])cc1 | inactive
COc1ccc(OC)c(CC(C)N)c1 (stereo not given) | inactive
O=[N+]([O-])c1ccc2ccc3cccc4ccc1c2c34 | inactive
CCCCCCCCCCCCCCCCCCn1cc[n+](C)c1 | 24.4 µM (active)
O=C1NCN(c2ccccc2)C12CCN(CC1COc3ccccc3O1)CC2 (stereo not given) | inactive
CC(C)(O)c1cnn2c(-c3ccc(F)c(-c4c(F)cccc4C#N)c3)cnc2n1 | inactive
S=C=Nc1cccc2ccccc12 | inactive
N#C/C=C/C#N | inactive
CC(C)(C)OO | inactive
Cn1cc(C2=C(c3cn(C4CCN(Cc5ccccn5)CC4)c4ccccc34)C(=O)NC2=O)c2ccccc21 | inactive
O=[N+]([O-])c1cc(C(F)(F)F)c(Cl)c([N+](=O)[O-])c1Cl | 12.3 µM (active)
CN(C)c1ccc(N=Nc2ccccc2)cc1 | inactive
c1ccc2cc3c(cc2c1)-c1cccc2cccc-3c12 | inactive
N#CC(Cl)Cl | inactive
CC(=O)C(Cl)(Cl)Cl | inactive
